Legend:
Experiment in all cases: DAPPL (digital affinity profiling via proximity ligation, sequencing); 10 mM Tris-HCl pH 7.5, 50 mM NaCl, 1 mM DTT, 4% glycerol, room temperature, 30 min; GST-TFs on glutathione beads, 16-mer random dsDNA library, 0.1% formaldehyde crosslink after washing; high values mean tight binding
Settings in all cases: protein: recombinant; tags: N-terminal GST; dsDNA, one strand shown
[1] = biological target: T1, ERF (Homo sapiens, UniProt P50548 1-548)
T1 sequence: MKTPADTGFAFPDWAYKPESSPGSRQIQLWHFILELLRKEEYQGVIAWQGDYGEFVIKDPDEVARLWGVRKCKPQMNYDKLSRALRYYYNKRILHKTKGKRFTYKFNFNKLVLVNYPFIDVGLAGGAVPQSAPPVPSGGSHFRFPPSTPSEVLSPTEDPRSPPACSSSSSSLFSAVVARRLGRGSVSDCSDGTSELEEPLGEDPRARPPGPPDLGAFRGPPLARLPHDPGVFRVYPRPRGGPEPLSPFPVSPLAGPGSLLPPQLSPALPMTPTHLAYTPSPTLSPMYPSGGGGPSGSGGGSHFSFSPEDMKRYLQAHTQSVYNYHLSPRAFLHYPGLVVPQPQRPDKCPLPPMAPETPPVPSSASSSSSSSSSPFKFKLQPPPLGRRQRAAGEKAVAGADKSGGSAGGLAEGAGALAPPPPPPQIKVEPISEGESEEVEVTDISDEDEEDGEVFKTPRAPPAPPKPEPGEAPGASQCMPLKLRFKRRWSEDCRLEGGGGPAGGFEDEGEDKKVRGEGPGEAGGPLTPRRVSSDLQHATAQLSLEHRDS
How it was run: (§1)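 Binding signal is each hexamer's read frequency for a factor divided by its frequency in the tag-only sample. The factors were GST-fused human transcription factors from yeast, captured on glutathione beads, DNA-barcoded and pooled with that sample. Pools were incubated with 200 nmole of a random double-stranded 16-mer DNA library in Tris/NaCl/DTT/glycerol buffer at room temperature for 30 min, then washed, crosslinked with 0.1% formaldehyde, proximity-ligated with BsaI/T4 ligase (1 h, 37 °C), PCR-amplified and sequenced on an Illumina NextSeq500.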

[2] = biological target: T2, ETV3L (Homo sapiens, UniProt Q6ZN32 1-361)
T2 sequence: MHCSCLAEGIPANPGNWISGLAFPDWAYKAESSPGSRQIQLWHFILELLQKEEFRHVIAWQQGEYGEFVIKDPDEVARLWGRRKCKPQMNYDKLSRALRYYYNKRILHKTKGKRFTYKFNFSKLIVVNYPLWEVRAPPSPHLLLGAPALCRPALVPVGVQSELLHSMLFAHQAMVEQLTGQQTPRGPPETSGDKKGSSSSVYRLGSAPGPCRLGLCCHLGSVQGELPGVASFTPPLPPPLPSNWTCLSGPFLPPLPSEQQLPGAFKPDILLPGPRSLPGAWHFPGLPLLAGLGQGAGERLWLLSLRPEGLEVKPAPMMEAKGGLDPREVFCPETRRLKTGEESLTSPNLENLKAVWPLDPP
How it was run: as §1

[3] = biological target: T3, ETS2 (Homo sapiens, UniProt P15036 1-469)
T3 sequence: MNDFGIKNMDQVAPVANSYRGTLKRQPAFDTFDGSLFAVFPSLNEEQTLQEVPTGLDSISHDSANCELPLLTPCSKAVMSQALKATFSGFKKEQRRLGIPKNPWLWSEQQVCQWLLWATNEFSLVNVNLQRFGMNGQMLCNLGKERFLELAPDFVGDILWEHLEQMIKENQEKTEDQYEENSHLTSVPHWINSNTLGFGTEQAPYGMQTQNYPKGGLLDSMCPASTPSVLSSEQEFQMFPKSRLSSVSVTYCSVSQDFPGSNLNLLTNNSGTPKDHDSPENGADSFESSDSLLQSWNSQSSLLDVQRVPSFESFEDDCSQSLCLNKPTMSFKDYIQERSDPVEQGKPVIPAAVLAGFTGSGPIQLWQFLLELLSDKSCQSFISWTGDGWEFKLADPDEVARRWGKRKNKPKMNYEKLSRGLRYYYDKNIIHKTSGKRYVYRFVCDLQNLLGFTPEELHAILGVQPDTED
How it was run: as §1

[4] = biological target: T4, SPDEF (Homo sapiens, UniProt O95238 1-335)
T4 sequence: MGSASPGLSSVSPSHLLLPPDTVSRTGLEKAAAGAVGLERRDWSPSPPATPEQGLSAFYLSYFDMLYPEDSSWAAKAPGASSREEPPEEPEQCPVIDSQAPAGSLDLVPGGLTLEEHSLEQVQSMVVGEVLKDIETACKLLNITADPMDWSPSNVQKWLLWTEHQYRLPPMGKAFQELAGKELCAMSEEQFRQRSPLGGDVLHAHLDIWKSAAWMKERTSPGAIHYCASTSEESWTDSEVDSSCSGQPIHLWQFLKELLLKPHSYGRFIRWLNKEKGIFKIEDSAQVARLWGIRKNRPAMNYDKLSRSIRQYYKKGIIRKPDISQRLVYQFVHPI
How it was run: as §1

[5] = biological target: T5, ETV7 (Homo sapiens, UniProt Q9Y603 1-341)
T5 sequence: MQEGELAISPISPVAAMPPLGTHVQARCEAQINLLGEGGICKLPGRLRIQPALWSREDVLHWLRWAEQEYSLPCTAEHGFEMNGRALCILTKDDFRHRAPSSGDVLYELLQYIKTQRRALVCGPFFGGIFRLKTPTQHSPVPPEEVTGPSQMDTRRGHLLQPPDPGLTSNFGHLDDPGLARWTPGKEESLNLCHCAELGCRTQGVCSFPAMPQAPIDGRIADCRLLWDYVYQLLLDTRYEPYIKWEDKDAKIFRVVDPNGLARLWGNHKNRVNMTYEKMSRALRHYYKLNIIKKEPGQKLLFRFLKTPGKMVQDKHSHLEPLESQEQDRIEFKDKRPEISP
How it was run: as §1

[6] = biological target: T6, ELF5 (Homo sapiens, UniProt Q9UKW6-2 1-255)
T6 sequence: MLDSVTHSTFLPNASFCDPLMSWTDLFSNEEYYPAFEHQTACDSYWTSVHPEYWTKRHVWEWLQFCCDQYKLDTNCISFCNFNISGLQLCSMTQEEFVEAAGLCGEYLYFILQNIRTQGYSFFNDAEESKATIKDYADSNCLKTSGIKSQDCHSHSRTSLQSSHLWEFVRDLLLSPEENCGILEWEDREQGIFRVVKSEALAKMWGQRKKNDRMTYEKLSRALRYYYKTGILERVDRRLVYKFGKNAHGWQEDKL
How it was run: as §1

[7] = biological target: T7, ETV3 (Homo sapiens, UniProt P41162-2 1-143)
T7 sequence: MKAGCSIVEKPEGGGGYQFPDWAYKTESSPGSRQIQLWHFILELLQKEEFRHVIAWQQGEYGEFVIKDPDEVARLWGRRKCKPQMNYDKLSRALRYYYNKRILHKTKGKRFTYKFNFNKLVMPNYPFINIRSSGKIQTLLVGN
How it was run: as §1

[8] = biological target: ETV6 (Homo sapiens, UniProt P41212 1-452)
How it was run: as §1

Chain of ETV6 (P41212 whole entry): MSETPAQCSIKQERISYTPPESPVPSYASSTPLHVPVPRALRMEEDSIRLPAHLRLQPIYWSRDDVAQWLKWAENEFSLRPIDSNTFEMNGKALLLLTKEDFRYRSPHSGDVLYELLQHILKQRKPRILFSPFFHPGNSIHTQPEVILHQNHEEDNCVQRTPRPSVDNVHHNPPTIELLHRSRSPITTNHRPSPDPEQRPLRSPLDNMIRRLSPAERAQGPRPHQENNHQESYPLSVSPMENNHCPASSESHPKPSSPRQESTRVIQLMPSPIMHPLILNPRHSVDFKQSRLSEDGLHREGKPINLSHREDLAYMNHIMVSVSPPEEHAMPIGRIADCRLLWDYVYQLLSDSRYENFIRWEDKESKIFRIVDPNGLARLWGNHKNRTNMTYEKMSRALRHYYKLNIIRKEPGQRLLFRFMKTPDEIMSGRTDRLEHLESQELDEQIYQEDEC

Sequence	binding signal [1]	binding signal [2]	binding signal [3]	binding signal [4]	binding signal [5]	binding signal [6]	binding signal [7]	binding signal [8]
ATTCGA	1.29 fold enrichment (6-mer frequency, TF over GST control)	1.47 fold enrichment (6-mer frequency, TF over GST control)	1.31 fold enrichment (6-mer frequency, TF over GST control)	1.28 fold enrichment (6-mer frequency, TF over GST control)	1.28 fold enrichment (6-mer frequency, TF over GST control)	1.24 fold enrichment (6-mer frequency, TF over GST control)	1.22 fold enrichment (6-mer frequency, TF over GST control)	1.23 fold enrichment (6-mer frequency, TF over GST control)
ATGGCA	1.23 fold enrichment (6-mer frequency, TF over GST control)	1.2 fold enrichment (6-mer frequency, TF over GST control)	1.15 fold enrichment (6-mer frequency, TF over GST control)	1.1 fold enrichment (6-mer frequency, TF over GST control)	1.24 fold enrichment (6-mer frequency, TF over GST control)	1.26 fold enrichment (6-mer frequency, TF over GST control)	1.3 fold enrichment (6-mer frequency, TF over GST control)	1.28 fold enrichment (6-mer frequency, TF over GST control)
ATGCTC	1.33 fold enrichment (6-mer frequency, TF over GST control)	1.51 fold enrichment (6-mer frequency, TF over GST control)	1.42 fold enrichment (6-mer frequency, TF over GST control)	1.43 fold enrichment (6-mer frequency, TF over GST control)	1.37 fold enrichment (6-mer frequency, TF over GST control)	1.38 fold enrichment (6-mer frequency, TF over GST control)	1.35 fold enrichment (6-mer frequency, TF over GST control)	1.44 fold enrichment (6-mer frequency, TF over GST control)
TAGTTA	1.18 fold enrichment (6-mer frequency, TF over GST control)	1.1 fold enrichment (6-mer frequency, TF over GST control)	1.12 fold enrichment (6-mer frequency, TF over GST control)	1.06 fold enrichment (6-mer frequency, TF over GST control)	1.1 fold enrichment (6-mer frequency, TF over GST control)	1.06 fold enrichment (6-mer frequency, TF over GST control)	1.12 fold enrichment (6-mer frequency, TF over GST control)	1.16 fold enrichment (6-mer frequency, TF over GST control)
CCCCAT	1.16 fold enrichment (6-mer frequency, TF over GST control)	1.29 fold enrichment (6-mer frequency, TF over GST control)	1.32 fold enrichment (6-mer frequency, TF over GST control)	1.3 fold enrichment (6-mer frequency, TF over GST control)	1.19 fold enrichment (6-mer frequency, TF over GST control)	1.39 fold enrichment (6-mer frequency, TF over GST control)	1.31 fold enrichment (6-mer frequency, TF over GST control)	1.25 fold enrichment (6-mer frequency, TF over GST control)
CTGCAA	1.28 fold enrichment (6-mer frequency, TF over GST control)	1.35 fold enrichment (6-mer frequency, TF over GST control)	1.31 fold enrichment (6-mer frequency, TF over GST control)	1.11 fold enrichment (6-mer frequency, TF over GST control)	1.16 fold enrichment (6-mer frequency, TF over GST control)	1.17 fold enrichment (6-mer frequency, TF over GST control)	1.26 fold enrichment (6-mer frequency, TF over GST control)	1.33 fold enrichment (6-mer frequency, TF over GST control)
ACTCGT	1.25 fold enrichment (6-mer frequency, TF over GST control)	1.26 fold enrichment (6-mer frequency, TF over GST control)	1.27 fold enrichment (6-mer frequency, TF over GST control)	1.14 fold enrichment (6-mer frequency, TF over GST control)	1.26 fold enrichment (6-mer frequency, TF over GST control)	1.24 fold enrichment (6-mer frequency, TF over GST control)	1.21 fold enrichment (6-mer frequency, TF over GST control)	1.16 fold enrichment (6-mer frequency, TF over GST control)
CTCTAT	1.22 fold enrichment (6-mer frequency, TF over GST control)	1.14 fold enrichment (6-mer frequency, TF over GST control)	1.16 fold enrichment (6-mer frequency, TF over GST control)	1.16 fold enrichment (6-mer frequency, TF over GST control)	1.18 fold enrichment (6-mer frequency, TF over GST control)	1.14 fold enrichment (6-mer frequency, TF over GST control)	1.08 fold enrichment (6-mer frequency, TF over GST control)	1.06 fold enrichment (6-mer frequency, TF over GST control)
ATTTGA	1.14 fold enrichment (6-mer frequency, TF over GST control)	1.25 fold enrichment (6-mer frequency, TF over GST control)	1.2 fold enrichment (6-mer frequency, TF over GST control)	1.19 fold enrichment (6-mer frequency, TF over GST control)	1.28 fold enrichment (6-mer frequency, TF over GST control)	1.12 fold enrichment (6-mer frequency, TF over GST control)	1.21 fold enrichment (6-mer frequency, TF over GST control)	1.16 fold enrichment (6-mer frequency, TF over GST control)
ACTATT	1.22 fold enrichment (6-mer frequency, TF over GST control)	1.27 fold enrichment (6-mer frequency, TF over GST control)	1.37 fold enrichment (6-mer frequency, TF over GST control)	1.13 fold enrichment (6-mer frequency, TF over GST control)	1.32 fold enrichment (6-mer frequency, TF over GST control)	1.29 fold enrichment (6-mer frequency, TF over GST control)	1.35 fold enrichment (6-mer frequency, TF over GST control)	1.43 fold enrichment (6-mer frequency, TF over GST control)
TTGGGG	1.39 fold enrichment (6-mer frequency, TF over GST control)	1.3 fold enrichment (6-mer frequency, TF over GST control)	1.25 fold enrichment (6-mer frequency, TF over GST control)	1.17 fold enrichment (6-mer frequency, TF over GST control)	1.12 fold enrichment (6-mer frequency, TF over GST control)	1.14 fold enrichment (6-mer frequency, TF over GST control)	1.13 fold enrichment (6-mer frequency, TF over GST control)	1.26 fold enrichment (6-mer frequency, TF over GST control)
AAAATC	1.17 fold enrichment (6-mer frequency, TF over GST control)	1.18 fold enrichment (6-mer frequency, TF over GST control)	1.14 fold enrichment (6-mer frequency, TF over GST control)	1.2 fold enrichment (6-mer frequency, TF over GST control)	1.16 fold enrichment (6-mer frequency, TF over GST control)	1.15 fold enrichment (6-mer frequency, TF over GST control)	1.13 fold enrichment (6-mer frequency, TF over GST control)	1.19 fold enrichment (6-mer frequency, TF over GST control)
TACTCT	1.46 fold enrichment (6-mer frequency, TF over GST control)	1.37 fold enrichment (6-mer frequency, TF over GST control)	1.3 fold enrichment (6-mer frequency, TF over GST control)	1.39 fold enrichment (6-mer frequency, TF over GST control)	1.33 fold enrichment (6-mer frequency, TF over GST control)	1.38 fold enrichment (6-mer frequency, TF over GST control)	1.39 fold enrichment (6-mer frequency, TF over GST control)	1.39 fold enrichment (6-mer frequency, TF over GST control)
ACGTTT	1.18 fold enrichment (6-mer frequency, TF over GST control)	1.13 fold enrichment (6-mer frequency, TF over GST control)	1.2 fold enrichment (6-mer frequency, TF over GST control)	1.21 fold enrichment (6-mer frequency, TF over GST control)	1.33 fold enrichment (6-mer frequency, TF over GST control)	1.23 fold enrichment (6-mer frequency, TF over GST control)	1.1 fold enrichment (6-mer frequency, TF over GST control)	1.33 fold enrichment (6-mer frequency, TF over GST control)
CCAACT	1.13 fold enrichment (6-mer frequency, TF over GST control)	1.21 fold enrichment (6-mer frequency, TF over GST control)	1.24 fold enrichment (6-mer frequency, TF over GST control)	1.27 fold enrichment (6-mer frequency, TF over GST control)	1.2 fold enrichment (6-mer frequency, TF over GST control)	1.17 fold enrichment (6-mer frequency, TF over GST control)	1.17 fold enrichment (6-mer frequency, TF over GST control)	1.18 fold enrichment (6-mer frequency, TF over GST control)
